In PubChem BioAssay AID1159580 (chemical genetic matrix, 2015):
“And” between values parts separate entries of the source, which are not always exact repeats. Identical values can stand only once. Out of some 5,500 compounds screened, about 2,000 (36%) were called active. Not shown: some 18% with an inconclusive outcome. Rule as the data show it: active = normalized growth mostly below about 0.91 (no sharp cut-off); inconclusive = no clear call, values can overlap the other calls; inactive = mostly above about 0.92. This is one part of the list.

Assay: chemical genetic growth profiling, strain panel (AID 1159580);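 also: tested at 20 µM; growth read once vehicle control cultures reached saturation at 30 °C; 1 = growth at the plate median or of vehicle wells; lower values mean less growth of the strain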
Details: S. cerevisiae deletion strains, growth OD

Measured: normalized growth

Clc1ccccc1C(c1ccccc1)(c1ccccc1)n1ccnc1
active: locus YAL013W, strain DEP1, hits give low values 0.0556 and 0.0854 | locus YAL021C, strain ccr4, hits give low values 0.0659 | locus YAL026C, strain drs2, hits give low values 0.0665 | locus YAL030W, strain snc1, hits give low values 0.0563 | locus YAL040C, strain CLN3, hits give low values 0.613 | locus YBL061C, strain skt5, hits give low values 0.0604 | locus YBR009C, strain hhf1, hits give low values 0.0704 | locus YBR021W, strain FUR4, hits give low values 0.0896 | locus YBR023C, strain chs3, hits give low values 0.0661 | locus YBR171W, strain sec66, hits give low values 0.0777 | locus YBR229C, strain ROT2, hits give low values 0.0472 | locus YBR231C, strain swc5, hits give low values 0.0624 | locus YBR279W, strain paf1, hits give low values 0.0598 | locus YCL011C, strain gbp2, hits give low values 0.0573 | locus YCL016C, strain dcc1, hits give low values 0.066 | locus YCL029C, strain bik1, hits give low values 0.0623 | locus YCL061C, strain MRC1, hits give low values 0.0642 | locus YCL069W, strain vba3, hits give low values 0.0627 | locus YCR088W, strain abp1, hits give low values 0.0657 | locus YDL005C, strain med2, hits give low values 0.0759 | locus YDL035C, strain GPR1, hits give low values 0.0497 | locus YDL040C, strain nat1, hits give low values 0.058 | locus YDL074C, strain BRE1, hits give low values 0.0785 | locus YDL101C, strain DUN1, hits give low values 0.0582 | locus YDL134C, strain PPH21, hits give low values 0.0506 | locus YDL185W, strain tfp1, hits give low values 0.0604 | locus YDL192W, strain arf1, hits give low values 0.0622 | locus YDR001C, strain nth1, hits give low values 0.0587 | locus YDR069C, strain doa4, hits give low values 0.0629 | locus YDR101C, strain arx1, hits give low values 0.0588 | locus YDR137W, strain rgp1, hits give low values 0.103 | locus YDR150W, strain NUM1, hits give low values 0.0555 | locus YDR159W, strain sac3, hits give low values 0.0888 | locus YDR162C, strain NBP2, hits give low values 0.0501 | locus YDR195W, strain ref2 0.125 | locus YDR297W, strain sur2, hits give low values 0.0578 | locus YDR318W, strain mcm21, hits give low values 0.0626 | locus YDR334W, strain swr1, hits give low values 0.0633 | locus YDR335W, strain msn5, hits give low values 0.0619 | locus YDR388W, hits give low values 0.0576 | locus YDR392W, strain spt3, hits give low values 0.0716 | locus YDR502C, strain sam2, hits give low values 0.0632 | locus YEL003W, strain gim4, hits give low values 0.0556 | locus YEL037C, strain rad23, hits give low values 0.0574 | locus YEL061C, strain CIN8 (second series), hits give low values 0.0638 | locus YEL061C, strain CIN8, hits give low values 0.0506 | locus YER002W, strain NOP16, hits give low values 0.0949 | locus YER015W, strain faa2, hits give low values 0.0658 | locus YER016W, strain bim1, hits give low values 0.0637 | locus YER110C, hits give low values 0.0769 | locus YER111C, strain swi4, hits give low values 0.0727 | locus YER155C, strain BEM2 (second series), hits give low values 0.0917 | locus YER155C, strain BEM2, hits give low values 0.0644 | locus YER167W, strain BCK2, hits give low values 0.0514 | locus YFR010W, strain ubp6, hits give low values 0.0718 | locus YGL078C, strain dbp3, hits give low values 0.0828 | locus YGL086W, strain mad1, hits give low values 0.0584 | locus YGL167C, strain pmr1, hits give low values 0.0741 | locus YGL173C, strain kem1, hits give low values 0.07 | locus YGL227W, strain vid30, hits give low values 0.0633 | locus YGL240W, strain doc1, hits give low values 0.0729 | locus YGL248W, strain PDE1, hits give low values 0.0484 | locus YGL253W, strain hxk2, hits give low values 0.0556 | locus YGR078C, strain PAC10, hits give low values 0.0496 | locus YGR135W, strain pre9, hits give low values 0.0631 | locus YGR252W, strain gcn5, hits give low values 0.165 | locus YHR013C, strain ard1, hits give low values 0.105 | locus YHR027C, strain rpn1, hits give low values 0.0633 | locus YHR030C, strain SLT2, hits give low values 0.0505 and 0.1 | locus YHR079C, strain IRE1 (second series), hits give low values 0.0577 | locus YHR079C, strain IRE1, hits give low values 0.135 | locus YHR094C, strain hxt1, hits give low values 0.059 | locus YHR129C, strain ARP1, hits give low values 0.0557 | locus YHR142W, strain chs7, hits give low values 0.0738 | locus YHR200W, strain rpn10, hits give low values 0.0614 | locus YIL066C, strain RNR3, hits give low values 0.0483 | locus YIL073C, strain SPO22, hits give low values 0.112 | locus YIL125W, strain kgd1, hits give low values 0.0895 | locus YIR030C, strain dcg1, hits give low values 0.0606 | locus YJL092W, strain hpr5, hits give low values 0.0611 | locus YJL095W, strain BCK1 (second series), hits give low values 0.059 | locus YJL095W, strain BCK1, hits give low values 0.0611 and 0.105 | locus YJL115W, strain asf1, hits give low values 0.0739 | locus YJL129C, strain trk1, hits give low values 0.0834 | locus YJL134W, strain LCB3, hits give low values 0.0474 | locus YJL154C, strain vps35, hits give low values 0.0614 | locus YJL164C, strain tpk1, hits give low values 0.0678 | locus YJL166W, strain qcr8, hits give low values 0.064 | locus YJL168C, strain set2, hits give low values 0.0596 | locus YJL187C, strain SWE1 (second series), hits give low values 0.0488 | locus YJR043C, strain POL32, hits give low values 0.0648
